Source: PubChem BioAssay (EPA / NIEHS)
The source made the active and inactive calls. The calls were made as follows: active = hit-call score of the fitted dose curve at least 0.9, where 1 is the maximum; inactive = score below 0.9.

These compounds were tested on Transforming Growth Factor (TGFA), TGFA (gene 7039) (assay: LTEA_HepaRG_TGFA: Life Technologies and Expression Analysis (LTEA) Assay for Transforming Growth Factor (TGFA) using HepaRG (AID 2283532)). Settings: mRNA level, 48 h; actives raise or lower the signal.
Procedure: LTEA_HepaRG is a cell based, multiplexed-readout assay that uses HepaRG, a human liver cell line, with measurements taken at 48 hours after chemical dosing on a 96-well plate.LTEA_HepaRG_TGFA is one of 102 assay component(s) measured in the LTEA HepaRG cell culture assay. It is a marker of Cell proliferation, survival, death.Data from the assay component LTEA_HepaRG_TGFA was analyzed into 1 endpoint. This assay endpoint, LTEA_HepaRG_TGFA, was analyzed with bidirectional fitting relative to DMSO as the negative control and baseline of activity. Using a type of inducible reporter, measures of mRNA induction for gain or loss-of-signal activity can be used to understand regulation of transcription factor activity. To generalize the intended target to other relatable targets, this assay endpoint is annotated to the growth factor intended target family, where the subfamily is EGF-like domain.
A total of 1060 chemcials from the ToxCast library were tested in eight-point concentration-response experiments. Cell culture and cytotoxicity assays were conducted at Thermo Fisher Scientific's Custom Services facility (Madison, WI). A single lot of human HepaRG cells (Thermo Fisher Scientific, Frederick, MD) was used for the cell culture experiments. 96-well format collagen type I coated plates of human HepaRG cells were prepared using established methods. Briefly, cryopreserved HepaRG cells were thawed, plated at a density of approximately 100,000 cells/well in HepaRG Thaw, Plate, and General Purpose media (HPRG770, Thermo Fisher Scientific), and incubated for 48 hours. 0.5% DMSO was selected as vehicle control to balance the requisite need of DMSO in HepaRG cultures to maintain differentiation (for example, baseline metabolism, proportions of hepatocytes vs. cholangiocytes), while enabling further hepatic receptor pathway activation (for example, PXR and CAR) in response to chemical exposure. 48 hours after plating, the culture medium was replaced with HepaRG Serum-Free Incudtion Media. Cells were exposed to each test chemical in duplicate and maintained in CO2 incubators for another 48 hours. Chemical plates were thawed to room temperature and 200x concentrations of treatment groups were prepared. 8-point conentration-reponse curves were made with the highest exposure at 100 uM, followed by half-log dilutions, all in 0.5% DMSO. Each test plate contained variouse controls, induction positive controls (1mM phenobarbital), cytotoxicity positive controls ([…] aflatoxin B1), vehicle controls (0.5% DMSO), and total lysis controls (0.5% DMSO). Cell morphology images were taken using an Essen IncuCyte FLR automated microscope, with six 96-well plates imaged in about 24 minutes. Images were captured and exported and JPEG files. Spent culture media was transfered to black-well plates for the LDH assay, and remaining media was sorted at -80 C for later use. Cells were treated with RLT buffer and frozen until shipped for gene expression analysis. Total RNA was isolated from the cell suspension in 75 uL of Buffer RLT (Qiagen, Germantown, MD 20874) by Quintiles/Expression Analysis (Durham, NC) using a custom isolation procedure. Total RNA from each plate well was transferred to a preamplification plate. Fluidigm's 96.96 Dynamic ArrayTM (Fluidigm, Amsterdam, the Netherlands) technology was used for gene expression analyses by quantitative reverse transcription polymerase chain reaction (qRT-PCR, performed by Quintiles/Expression Analysis, Durham, NC)89. Standard TaqManTM Assays (Applied Biosystems/ThermoFisher Scientific, Foster City, CA) were used to assess the expression of 93 genes selected based on their selectivity and sensitivity to important hepatic receptors known to be modulated by environmental chemicals; importance in human hepatocyte functionality; and hepatotoxicity. […]
In the case of `COP(=S)(OC)Oc1ccc([N+](=O)[O-])c(C)c1`, the outcome is reported as “inactive”. `COC(=O)N(C(=O)N1CO[C@@]2(C(=O)OC)Cc3cc(Cl)ccc3C2=N1)c1ccc(OC(F)(F)F)cc1` was tested, and the outcome was “inactive”. For `CC(C)(C)C(=O)C(Oc1ccc(Cl)cc1)n1cncn1` (stereo not given), the outcome was “inactive”. `O=C1C2CC=CCC2C(=O)N1SC(Cl)(Cl)Cl` (stereo not given) was tested, and the outcome was “inactive”. In the case of `COC(=O)NS(=O)(=O)c1ccc(N)cc1`, the outcome is reported as “inactive”. With `CCOC(=O)C(C)OC(=O)c1cc(Oc2ccc(C(F)(F)F)cc2Cl)ccc1[N+](=O)[O-]` (stereo not given) the outcome was “inactive”. `COc1cc(OC)nc(NC(=O)NS(=O)(=O)c2ncccc2OCC(F)(F)F)n1` was tested, and the outcome was “inactive”. `CC1(C)C(C(=O)OC(C#N)c2cccc(Oc3ccccc3)c2)C1(C)C` (stereo not given) was tested, and the outcome was “inactive”. With `N#Cc1c[nH]cc1-c1cccc2c1OC(F)(F)O2` the outcome was “inactive”. With `COc1ccc(-c2ccccc2)cc1NNC(=O)OC(C)C` the outcome was “inactive”. With `CS(=O)(=O)c1ccc(C(=O)C2C(=O)CCCC2=O)c([N+](=O)[O-])c1` the outcome was “inactive”. In the case of `CCOc1nc(C(Cl)(Cl)Cl)ns1`, the AC50 is reported as 1.14 µM (active). With `Cc1ccc(N=CN(C)C=Nc2ccc(C)cc2C)c(C)c1` the outcome was “inactive”. For `CCCN(CC)CC1COC2(CCC(C(C)(C)C)CC2)O1` (stereo not given), the outcome was “inactive”. In the case of `Cc1nc(N(C)C)nc(OC(=O)N(C)C)c1C`, the outcome is reported as “inactive”. `CCOc1cc(C(C)(C)C)ccc1C1COC(c2c(F)cccc2F)=N1` (stereo not given) was tested, and the outcome was “inactive”. `CCN(CC)c1nc(C)cc(OP(=S)(OC)OC)n1` was tested, and the outcome was “inactive”. With `CN/C(=N\[N+](=O)[O-])NCc1cnc(Cl)s1` the outcome was “inactive”. With `CC1(C)CCC(=Cc2ccc(Cl)cc2)C1(O)Cn1cncn1` (stereo not given) the outcome was “inactive”. With `CCSC(=O)N1CCCCCC1` the outcome was “inactive”. `CO/N=C(/C1=NOCCO1)c1ccccc1Oc1ncnc(Oc2ccccc2Cl)c1F` was tested, and the AC50 was 31.2 µM (active). For `CC(C)Oc1cccc(NC(=O)c2ccccc2C(F)(F)F)c1`, the outcome was “inactive”. `CC1(C)C(C=C(Cl)Cl)C1C(=O)OC(C#N)c1cccc(Oc2ccccc2)c1` (stereo not given) was tested, and the outcome was “inactive”. In the case of `O=c1n(Cl)c(=O)n(Cl)c(=O)n1Cl`, the outcome is reported as “inactive”. For `CCOP(=O)(OCC)Oc1nc(Cl)c(Cl)cc1Cl`, the outcome was “inactive”. `COP(=O)(OC)O/C(C)=C/C(=O)N(C)C` was tested, and the outcome was “inactive”. `CCCCC(O)(Cn1cncn1)c1ccc(Cl)cc1Cl` (stereo not given) was tested, and the AC50 was 71.8 µM (active). For `CCCCOCN(C(=O)CCl)c1c(CC)cccc1CC`, the outcome was “inactive”. In the case of `CCNP(=S)(OC)O/C(C)=C/C(=O)OC(C)C` (stereo not given), the outcome is reported as “inactive”. For `N#Cc1c(Cl)cccc1Cl`, the outcome was “inactive”. For `COC(=O)c1c(C(F)F)nc(C(F)(F)F)c(C2=NCCS2)c1CC(C)C`, the outcome was “inactive”. `CCNC(=O)NC(=O)C(C#N)=NOC` was tested, and the outcome was “inactive”. `CCCCC(C#N)(Cn1cncn1)c1ccc(Cl)cc1` (stereo not given) was tested, and the outcome was “inactive”. In the case of `COC(=O)NC(=S)Nc1ccccc1NC(=S)NC(=O)OC`, the outcome is reported as “inactive”. `CCOc1nc(F)cc2nc(S(=O)(=O)Nc3c(Cl)cccc3Cl)nn12` was tested, and the outcome was “inactive”. `Nc1c(Cl)c(Cl)nc(C(=O)O)c1Cl` was tested, and the outcome was “inactive”. For `Nc1cnn(-c2ccccc2)c(=O)c1Cl`, the outcome was “inactive”. For `COCC(=O)N(c1c(C)cccc1C)C(C)C(=O)OC` (stereo not given), the outcome was “inactive”. `Cc1c(COC(=O)[C@@H]2[C@H](/C=C(\Cl)C(F)(F)F)C2(C)C)cccc1-c1ccccc1` was tested, and the outcome was “inactive”. In the case of `OC(c1ccc(Cl)cc1)(c1ccc(Cl)cc1)C(Cl)(Cl)Cl`, the AC50 is reported as 70.5 µM (active).
